Growth inhibition data for 20 molecules are collected here from PubChem BioAssay (NCI).

Molecules are shown by their SMILES. About 79,000 compounds went through this panel and 15% of them were active in at least one assay; those are over-represented in the sample as a whole. Values without a mark were called inactive. Calls of active or inactive are those of the source. No stated cut-off is given here; in the data, active means growth inhibition above about 70%; inactive means the rest.

A short description of assay [1]: NCI Yeast Anticancer Drug Screen. Data for the rad50 strain (AID 155).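 Further: 0% = growth of vehicle-only cultures of the same strain.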 Particulars: S. cerevisiae rad50 strain growth inhibition; at 50.0 µM; hits give high values. In short, it runs like this:
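Vehicle-treated cultures provide the reference for the growth inhibition reported for compound-exposed, repair-deficient yeast.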

Assay [2] can be described thus: NCI Yeast Anticancer Drug Screen. Data for the mec2-1 strain (AID 157). Conditions: S. cerevisiae mec2-1 strain, at 50.0 µM, hits give high values. Summed up: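 Using mec2-1 yeast: add compound, measure growth, express inhibition versus vehicle-treated cultures.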
Assay [3] is described as follows: NCI Yeast Anticancer Drug Screen. Data for the sgs1 mgt1 strain (AID 161).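 Further: 0% = growth of cultures given vehicle only.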 Conditions: S. cerevisiae sgs1 mgt1 strain, at 50.0 µM, hits give high values. In short, it runs like this: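 Growth of a repair-deficient yeast mutant was monitored after compound treatment and expressed as inhibition relative to vehicle-treated cultures.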
Assay [4] in a line: NCI Yeast Anticancer Drug Screen. Data for the cln2 rad14 strain (AID 165).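 Further: 0% = growth equal to vehicle treated cultures.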 Conditions: S. cerevisiae cln2 rad14 strain, at 50.0 µM, hits give high values. In short, it runs like this:
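Yeast strain cln2 rad14, bearing defects in cell cycle control and DNA repair, serves as the test system; values reflect growth inhibition compared with vehicle.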

A short description of assay [5]: NCI Yeast Anticancer Drug Screen. Data for the bub3 strain (AID 167). Conditions: S. cerevisiae bub3 mutant strain, at 50.0 µM, hits give high values. In short, it runs like this: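 Mutant yeast screening strain plus compound; vehicle-treated cultures serve as the 0% inhibition reference.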
Assay [6] in a line: NCI Yeast Anticancer Drug Screen. Data for the mlh1 rad18 strain (AID 175). Conditions: S. cerevisiae mlh1 rad18 strain growth inhibition; at 50.0 µM; hits give high values. In short, it runs like this: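 Steps: expose repair-defective yeast to compound; measure growth; express inhibition against vehicle-treated controls.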

As for `O=S(=O)(Oc1cccc2ccccc12)c1ccccc1`, the growth inhibition in assay [1] was -2.7%; in assay [2] it was -2.5%; in assay [3], -5.05%; in assay [4] it was -5.45%; in assay [5], 0.95%; in assay [6], 8.4%.

Turning to `Cc1ccc2c(c1)C(c1cccc3ccccc13)OC2=O` (stereo not given), the growth inhibition in assay [1] is 21.6%; in assay [2] it was 1.65%; in assay [3] it was 40.2%; in assay [4], 33.3%; in assay [5] it was 14.2%; in assay [6], 29.4%.

For `CC(=O)[C@H]1CC[C@H]2[C@@H]3CC=C4N(CCO)C(=O)CC[C@]4(C)[C@H]3CC[C@]12C`, the growth inhibition in assay [1] was -18.9%; in assay [2], -1.4%; in assay [3], 14.8%; in assay [4], -28.1%; in assay [5], 25.9%; in assay [6] it was 13.3%.

As to `CC(=O)NC(CC(=O)O)C(=O)Nc1ccccc1` (stereo not given), the growth inhibition in assay [1] was 13.8%; in assay [2], 36.8%; in assay [3] it was 16.6%; in assay [4] it was 13.6%; in assay [5], 8.9%; in assay [6] it was 13.4%.

`Cc1ccc(S(=O)(=O)N/N=C(/c2ccccc2)c2ccsc2C)cc1`: the growth inhibition in assay [1] was 6.7%; in assay [2] it was 37.3%; in assay [3], 37%; in assay [4], 24.2%; in assay [5], 41.3%; in assay [6] it was 53.4%.

On to `CC1CCN(CCOC(=O)c2ccc(OC(C)C)cc2)C1` (stereo not given), for which the growth inhibition was 8.1% in assay [1]; 12.6% in assay [2]; 24.4% in assay [3]; -10.5% in assay [4]; 11.2% in assay [5]; 12.1% in assay [6].

On to `CC(=O)c1ccccc1NS(=O)(=O)c1ccc2nc(C)n(NS(=O)(=O)c3ccccc3C(C)=O)c(=O)c2c1`, for which the growth inhibition in assay [1] was 43.5%; in assay [2], 19.6%; in assay [3], -5.25%; in assay [4], 7.2%; in assay [5] it was 4.55%; in assay [6], 28.6%.

With `CCOC(=O)N/C=C/C(C)=O`, the growth inhibition in assay [1] is -31.1%; in assay [2], -14.2%; in assay [3], -1.5%; in assay [4], -29.4%; in assay [5] it was -6.35%; in assay [6], -14.5%.

Regarding `CCc1cnc(N)nc1N`, the growth inhibition is -0.6% in assay [1]; 4.75% in assay [2]; 5.85% in assay [3]; 1.95% in assay [4]; 0.95% in assay [5]; 0.65% in assay [6].

Consider `OC1(c2ccccc2)CC2C=CC1C2` (stereo not given), for which the growth inhibition in assay [1] was -5.9%; in assay [2], 8.2%; in assay [3], 8.05%; in assay [4] it was 17.2%; in assay [5], 15.3%; in assay [6] it was 5.15%.

For the molecule `Cc1ccc(S(=O)(=O)N(C)c2cc(Cl)c(C(=O)O)cc2Cl)cc1`, the growth inhibition in assay [1] was -0.7%; in assay [2] it was -14.9%; in assay [3] it was 5.85%; in assay [4], 4.05%; in assay [5] it was -14.3%; in assay [6] it was 15.1%.

Consider `Nc1cnccc1NCC(O)c1ccccc1` (stereo not given), for which the growth inhibition in assay [1] is 9.95%; in assay [2], -5.9%; in assay [3], -6.65%; in assay [4] it was -15.6%; in assay [5], -1.5%; in assay [6] it was -8.6%.

In the case of `CN1CCN=C(C(=O)O)C=C1c1ccccc1O`, the growth inhibition was 28.9% in assay [1]; 26.7% in assay [2]; 26.7% in assay [3]; -28.2% in assay [4]; -2.4% in assay [5]; 11.9% in assay [6].

Take `C/C(CC(C)C)=N/Nc1ccc([N+](=O)[O-])cc1[N+](=O)[O-]`: the growth inhibition in assay [1] is 5.85%; in assay [2] it was -2.05%; in assay [3], 2.65%; in assay [4], -42.6%; in assay [5] it was 19.9%; in assay [6] it was 26.8%.

Regarding `CC1(C)CCC23CCC4(C)C(CCC5C6(C)CCC(=O)C(C)(C)C6CCC54C)C2C1OC3` (stereo not given), the growth inhibition in assay [1] is -27.4%; in assay [2] it was -4.15%; in assay [3] it was -4.05%; in assay [4] it was 20.9%; in assay [5] it was -0.7%; in assay [6], -5.1%.

As for `COC1c2ccccc2CC1(C)C` (stereo not given), the growth inhibition in assay [1] is 13.8%; in assay [2] it was 8.8%; in assay [3], 5.65%; in assay [4], -52.4%; in assay [5] it was 10.3%; in assay [6] it was 9.55%.

Regarding `CC(=O)OC(C)C(O)C(O)C(/C=C/C1CC=CC(=O)O1)OC(C)=O` (stereo not given), the growth inhibition in assay [1] is 32.2%; in assay [2] it was 9.45%; in assay [3], 23.6%; in assay [4], 10.6%; in assay [5], 19.6%; in assay [6] it was 11.8%.

Regarding `CCCC(O)(Cc1ccccc1)c1ccccc1` (stereo not given), the growth inhibition in assay [1] was -39%; in assay [2], -25.5%; in assay [3], -15.2%; in assay [4], -3.45%; in assay [5] it was -15.2%; in assay [6], -14%.

For the molecule `CC(C)(C)c1ccc(OCCCl)c(Cl)c1`, the growth inhibition was 2.35% in assay [1]; -2.45% in assay [2]; 33.7% in assay [3]; -41.9% in assay [4]; 0.75% in assay [5]; 6.3% in assay [6].

On to `O=C(ONC1CCC(CC2CCCCC2)CC1)c1ccccc1` (stereo not given), for which the growth inhibition in assay [1] is 98.5% (active); in assay [2], 98.8% (active); in assay [3], 99% (active); in assay [4] it was 96.8% (active); in assay [5], 98.2% (active); in assay [6], 98.5% (active).
